Test results published in PubChem BioAssay (EPA / NIEHS).
Calls of active or inactive are those of the source. The calls were made as follows: active = hit-call score of the fitted dose curve at least 0.9, where 1 is the maximum; inactive = score below 0.9.

What was measured:
[1] = ATG_GRE_CIS: Attagene CIS-FACTORIAL HepG2 Assay for human Glucocorticoid Response Elements (GRE) (AID 2282947); details: HepG2 GRE cis-reporter, Attagene multiplex mRNA; actives raise or lower the signal
Outline: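 HepG2 cells transiently transfected with multiple cis-promoter reporter units measure endogenous TF activity; 24 h compound exposure. Reporter mRNA quantified by RT-PCR, FAM labelling, HpaI digestion and capillary electrophoresis; bidirectional fit vs DMSO baseline.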

[2] = ATG_ISRE_CIS: Attagene CIS-FACTORIAL HepG2 Assay for human Interferon Regulatory Factor 1 (IRF1) binding to an Interferon-Stimulated Response Element (ISRE) (AID 2282948); details: HepG2 ISRE cis-reporter (Attagene), mRNA transcription readout; actives raise or lower the signal
Outline: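 HepG2 cells transiently transfected with multiplexed cis-promoter reporter units; after 24 h compound exposure, reporter mRNA quantified by RT-PCR, FAM labelling, HpaI digestion and capillary electrophoresis. Bidirectional fit versus DMSO baseline.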

[3] = ATG_M_32_CIS: Attagene CIS-FACTORIAL HepG2 Assay for M32 Transcription Factor (Internal Marker) (AID 2282949); details: HepG2 Attagene cis-factorial M32 reporter, mRNA; actives raise or lower the signal;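 also: background control marker of the multiplexed CIS panel rather than a real target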
Outline: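 Following 24 h chemical exposure of HepG2 cells transiently expressing cis-promoter reporter constructs, reporter transcript levels were determined by RT-PCR with fluorescent labelling and capillary electrophoresis, then fitted bidirectionally against DMSO.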

[4] = ATG_M_06_CIS: Attagene CIS-FACTORIAL HepG2 Assay for M06 Transcription Factor (Internal Marker) (AID 2282950); details: HepG2 Attagene CIS-FACTORIAL M06 internal marker reporter; actives raise or lower the signal
Outline: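 Measured 24 h post-dosing in transiently transfected HepG2 cells, this internal-marker endpoint reports reporter mRNA via RT-PCR with fluorescent primer extension and capillary electrophoresis. DMSO served as negative control and baseline for bidirectional fitting.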

[5] = target: Hypoxia-inducible factor 1-alpha (Homo sapiens) (UniProt Q16665); test: ATG_HIF1a_CIS: Attagene CIS-FACTORIAL HepG2 Assay for human Hypoxia Inducible Factor 1 (HIF1A) (AID 2282951); details: HepG2 Attagene cis-factorial HIF1a reporter transcription; actives raise or lower the signal
Outline: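 Fluorescence intensity of capillary-separated, 6-FAM-labelled reporter amplicons gives mRNA induction in HepG2 cells carrying transfected cis-promoter reporter units; cells exposed 24 h, responses fitted up or down from DMSO.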

[6] = target: Hepatocyte nuclear factor 6 (Homo sapiens) (UniProt Q9UBC0); test: ATG_HNF6_CIS: Attagene CIS-FACTORIAL HepG2 Assay for human Hepatocyte Nuclear Factor 6 (HNF6) (AID 2282952); details: HepG2 Attagene cis-factorial HNF6 reporter transcription; actives raise or lower the signal
Outline: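 Reporter mRNA induction or loss in HepG2 after 24 h exposure; transient cis-MRTU transfection; fragments quantified by capillary electrophoresis; bidirectional analysis, DMSO as negative control.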

[7] = target: Heat shock factor protein 1 (Homo sapiens) (UniProt Q00613); test: ATG_HSE_CIS: Attagene CIS-FACTORIAL HepG2 Assay for human Heat Shock Transcription Factor 1 (HSE) (AID 2282953); details: HepG2 HSE cis-reporter, Attagene RNA transcription; actives raise or lower the signal
Outline: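 Reporter mRNA induction in HepG2 is measured 24 h after dosing, using transiently transfected multiplexed cis-regulated reporter units. Signal comes from capillary electrophoresis of labelled RT-PCR products, with DMSO as negative control.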

[8] = ATG_MRE_CIS: Attagene CIS-FACTORIAL HepG2 Assay for human Metal Responsive Element (MRE) (AID 2282954); details: HepG2 MRE cis-reporter transcription, Attagene multiplex; actives raise or lower the signal
Outline: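 HepG2 cells transiently transfected with multiple cis-element reporter units measure endogenous MTF1-driven transcription. After 24 h compound exposure, reporter mRNA is quantified by RT-PCR with 6-FAM labelling, HpaI digestion and capillary electrophoresis; bidirectional fits versus DMSO.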

[9] = ATG_PBREM_CIS: Attagene CIS-FACTORIAL HepG2 Assay for human Phenobarbital-responsive Enhancer Module (PBREM) (AID 2282955); details: HepG2 PBREM cis-reporter, Attagene multiplexed transcription; actives raise or lower the signal
Outline: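 Cells were transfected with cis-element reporter units and treated for 24 h, after which RNA was extracted and reporter transcripts measured by RT-PCR and capillary electrophoresis.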

[10] = target: Bile acid receptor (Homo sapiens) (UniProt Q96RI1); test: ATG_IR1_CIS: Attagene CIS-FACTORIAL HepG2 Assay for human Nuclear Receptor Subfamily 1 Group H Member 4 (NR1H4), IR1 submotif (AID 2282946); details: IR1 reporter transcription, actives raise or lower the signal
Outline: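 Transient MRTU transfection, HepG2; 24 h dosing; RNA → RT-PCR → 6-FAM primer extension → HpaI digest → capillary electrophoresis fluorescence. Gain/loss of signal fitted relative to DMSO.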

Sequence of Hypoxia-inducible factor 1-alpha (Homo sapiens) (Q16665 whole entry, looked up): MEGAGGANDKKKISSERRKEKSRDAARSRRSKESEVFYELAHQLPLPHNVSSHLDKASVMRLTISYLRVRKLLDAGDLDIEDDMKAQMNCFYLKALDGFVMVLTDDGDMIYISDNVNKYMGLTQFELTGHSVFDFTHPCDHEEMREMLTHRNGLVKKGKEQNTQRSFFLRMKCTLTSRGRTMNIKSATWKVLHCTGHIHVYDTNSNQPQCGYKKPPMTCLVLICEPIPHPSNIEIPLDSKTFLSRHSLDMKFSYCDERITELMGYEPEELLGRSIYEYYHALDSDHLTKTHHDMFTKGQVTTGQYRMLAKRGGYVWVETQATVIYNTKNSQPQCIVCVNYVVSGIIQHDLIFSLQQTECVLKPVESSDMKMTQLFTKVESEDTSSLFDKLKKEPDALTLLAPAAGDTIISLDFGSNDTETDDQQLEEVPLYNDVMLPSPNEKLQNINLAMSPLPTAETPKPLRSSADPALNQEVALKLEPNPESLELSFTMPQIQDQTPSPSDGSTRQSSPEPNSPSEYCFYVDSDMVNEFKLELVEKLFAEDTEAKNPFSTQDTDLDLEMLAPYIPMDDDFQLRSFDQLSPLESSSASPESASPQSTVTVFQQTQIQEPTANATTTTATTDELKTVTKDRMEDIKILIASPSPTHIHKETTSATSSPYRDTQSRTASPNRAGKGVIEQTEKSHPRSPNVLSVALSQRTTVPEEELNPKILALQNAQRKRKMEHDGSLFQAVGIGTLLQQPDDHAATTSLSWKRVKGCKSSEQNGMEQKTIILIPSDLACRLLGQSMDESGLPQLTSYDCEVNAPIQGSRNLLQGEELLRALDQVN
Sequence of Hepatocyte nuclear factor 6 (Homo sapiens) (Q9UBC0 whole entry, looked up, the tested form may be a part): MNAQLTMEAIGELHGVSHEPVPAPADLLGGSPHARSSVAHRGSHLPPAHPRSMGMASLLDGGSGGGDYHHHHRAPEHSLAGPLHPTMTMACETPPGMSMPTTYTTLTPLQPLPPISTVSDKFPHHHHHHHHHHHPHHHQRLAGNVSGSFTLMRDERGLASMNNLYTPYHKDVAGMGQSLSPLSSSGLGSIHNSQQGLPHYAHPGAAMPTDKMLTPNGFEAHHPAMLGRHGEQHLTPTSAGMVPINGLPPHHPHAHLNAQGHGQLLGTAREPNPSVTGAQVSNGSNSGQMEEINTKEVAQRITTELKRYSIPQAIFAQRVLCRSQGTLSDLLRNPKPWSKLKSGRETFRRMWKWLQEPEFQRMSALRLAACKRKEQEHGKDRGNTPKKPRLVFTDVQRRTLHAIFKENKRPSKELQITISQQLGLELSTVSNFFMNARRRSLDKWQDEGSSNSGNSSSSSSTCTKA
Sequence of Bile acid receptor (Homo sapiens) (Q96RI1 whole entry, looked up): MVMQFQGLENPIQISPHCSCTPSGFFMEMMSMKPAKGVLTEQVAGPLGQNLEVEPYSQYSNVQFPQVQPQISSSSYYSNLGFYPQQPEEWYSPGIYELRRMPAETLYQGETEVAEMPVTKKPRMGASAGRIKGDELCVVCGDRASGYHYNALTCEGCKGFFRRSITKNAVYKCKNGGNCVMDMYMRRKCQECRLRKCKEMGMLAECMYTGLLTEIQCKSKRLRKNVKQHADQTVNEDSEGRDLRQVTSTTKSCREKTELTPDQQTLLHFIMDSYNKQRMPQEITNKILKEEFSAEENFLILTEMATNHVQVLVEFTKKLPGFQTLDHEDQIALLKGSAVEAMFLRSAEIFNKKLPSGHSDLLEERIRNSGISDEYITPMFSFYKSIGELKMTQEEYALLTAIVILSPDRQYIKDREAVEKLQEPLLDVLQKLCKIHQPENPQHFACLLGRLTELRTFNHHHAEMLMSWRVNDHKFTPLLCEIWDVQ
Sequence of Heat shock factor protein 1 (Homo sapiens) (Q00613 whole entry, looked up): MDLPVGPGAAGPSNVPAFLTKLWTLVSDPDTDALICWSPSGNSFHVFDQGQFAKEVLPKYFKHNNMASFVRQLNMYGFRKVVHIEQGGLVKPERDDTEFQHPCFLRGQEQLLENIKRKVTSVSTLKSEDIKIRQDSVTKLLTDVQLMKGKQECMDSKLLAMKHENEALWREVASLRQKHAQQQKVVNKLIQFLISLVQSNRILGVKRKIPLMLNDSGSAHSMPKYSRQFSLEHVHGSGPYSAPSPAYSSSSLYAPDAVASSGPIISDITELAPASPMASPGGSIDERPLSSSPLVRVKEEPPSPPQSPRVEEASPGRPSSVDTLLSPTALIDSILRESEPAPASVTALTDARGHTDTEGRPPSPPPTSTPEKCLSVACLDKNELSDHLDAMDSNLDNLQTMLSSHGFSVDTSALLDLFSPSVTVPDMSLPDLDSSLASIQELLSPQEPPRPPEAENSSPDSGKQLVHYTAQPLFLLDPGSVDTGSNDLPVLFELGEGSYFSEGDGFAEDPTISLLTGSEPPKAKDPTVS

| SMILES | outcome [1] | outcome [2] | outcome [3] | outcome [4] | outcome [5] | outcome [6] | outcome [7] | outcome [8] | outcome [9] | outcome [10] | AC50 [7] | AC50 [9] | AC50 [2] | AC50 [8] | AC50 [5] |
| --- | --- | --- | --- | --- | --- | --- | --- | --- | --- | --- | --- | --- | --- | --- | --- |
| CC(C)(N=C=O)c1cccc(C(C)(C)N=C=O)c1 | inactive | inactive | inactive | inactive | inactive | inactive | inactive | inactive | inactive |  |  |  |  |  |  |
| COCCOCCOCCO | inactive | inactive | inactive | inactive | inactive | inactive | inactive | inactive | inactive |  |  |  |  |  |  |
| C=C(C)C(=O)OCCOCCOCCOC(=O)C(=C)C | inactive | inactive | inactive | inactive | inactive | inactive | inactive | inactive | inactive |  |  |  |  |  |  |
| O=C1OC(=O)c2c(Cl)c(Cl)c(Cl)c(Cl)c21 |  | inactive |  | inactive | inactive | inactive | inactive | inactive | inactive | inactive |  |  |  |  |  |
| Nc1ccc(NCCO)c([N+](=O)[O-])c1 | inactive | inactive | inactive | inactive | inactive | inactive | inactive | inactive | inactive |  |  |  |  |  |  |
| CCCCCCCCCCCCN1CCCCCC1=O |  | inactive |  | inactive |  | inactive |  | inactive |  | inactive | 15.8 µM (active) | 9.68 µM (active) |  |  |  |
| O=Cc1ccccc1S(=O)(=O)O | inactive | inactive | inactive | inactive | inactive | inactive | inactive | inactive | inactive |  |  |  |  |  |  |
| OCCOCCN1CCN(C2=Nc3ccccc3Sc3ccccc32)CC1 |  |  |  | inactive |  | inactive |  |  |  | inactive |  |  | 152 µM (active) | 71.7 µM (active) |  |
| COC(CC(C)CCCC(C)(C)O)OC (stereo not given) | inactive | inactive | inactive | inactive | inactive | inactive | inactive | inactive | inactive |  |  |  |  |  |  |
| ON=C1CCCCC1 | inactive | inactive | inactive | inactive | inactive | inactive | inactive | inactive | inactive |  |  |  |  |  |  |
| CC(=O)NCCO | inactive | inactive | inactive | inactive | inactive | inactive | inactive | inactive | inactive |  |  |  |  |  |  |
| c1ccc(CCc2ccccc2)cc1 |  | inactive |  | inactive | inactive | inactive | inactive | inactive | inactive | inactive |  |  |  |  |  |
| O=P(O)(O)O |  | inactive |  |  | inactive | inactive | inactive | inactive |  | inactive |  |  |  |  |  |
| CCCCCCCC(=O)OCC(O)CO (stereo not given) | inactive | inactive | inactive | inactive | inactive | inactive | inactive | inactive | inactive |  |  |  |  |  |  |
| C=CCCC(=O)/C=C/C1C(C)=CCCC1(C)C (stereo not given) | inactive | inactive | inactive | inactive | inactive | inactive |  |  | inactive |  | 152 µM (active) |  |  | 150 µM (active) |  |
| CC1=CC[C@@]23C[C@@H]1C(C)(C)[C@@H]2CC[C@H]3C | inactive | inactive | inactive | inactive | inactive | inactive | inactive | inactive | inactive |  |  |  |  |  |  |
| CCC(=O)O[C@@H]1C[C@H]2CC[C@]1(C)C2(C)C | inactive | inactive | inactive | inactive | inactive | inactive | inactive | inactive | inactive |  |  |  |  |  |  |
| CC(C)c1ccccc1O |  | inactive |  | inactive | inactive | inactive | inactive | inactive |  | inactive |  |  |  |  |  |
| CC(C)CCOC(=O)c1ccccc1 |  | inactive |  | inactive | inactive | inactive | inactive | inactive | inactive | inactive |  |  |  |  |  |
| CCCCSCCCC | inactive | inactive | inactive | inactive | inactive | inactive | inactive | inactive | inactive |  |  |  |  |  |  |
| N[C@@H](Cc1cc(I)c(Oc2cc(I)c(O)c(I)c2)c(I)c1)C(=O)O | inactive | inactive | inactive | inactive |  | inactive | inactive |  |  |  |  | 11.2 µM (active) |  | 27.8 µM (active) | 18.9 µM (active) |
| CCCC(=O)OCCc1ccccc1 | inactive | inactive | inactive | inactive | inactive | inactive | inactive | inactive | inactive |  |  |  |  |  |  |
| CC=Cc1ccc(OCC)c(O)c1 | inactive | inactive | inactive | inactive | inactive | inactive | inactive | inactive | inactive |  |  |  |  |  |  |
| CCOc1ccc(NC(=O)CC(C)=O)cc1 | inactive | inactive | inactive | inactive |  | inactive | inactive | inactive | inactive |  |  |  |  |  | 30.4 µM (active) |
| CCCCCCCC/C=C\CCCCCCCC(=O)OCC | inactive | inactive | inactive | inactive | inactive | inactive | inactive |  | inactive |  |  |  |  |  |  |
| C=Cc1ccc(C)cc1 | inactive | inactive | inactive |  | inactive | inactive | inactive |  | inactive |  |  |  |  |  |  |
| CCOCCOCCOCC | inactive | inactive |  | inactive | inactive | inactive | inactive | inactive | inactive |  |  |  |  |  |  |
| CC(C)CCCCCCCCCCCCCCC(=O)O | inactive | inactive | inactive | inactive |  | inactive | inactive |  | inactive |  |  |  |  |  |  |
| Cc1ccc(-c2ccccc2)cc1 | inactive | inactive | inactive |  | inactive | inactive | inactive | inactive | inactive |  |  |  |  |  |  |
